{"source": "the supplement of paper PMC8047044", "key": {"Neuro-2a [1]": {"tested_on": "Neuro-2a", "experiment": "neurite formation score, plate-normalized to DMSO control mean 5.04 (score (0-8 scale)); higher = more or longer neurites", "settings": "1 µM", "procedure": "(§1)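 Neuro-2a mouse neuroblastoma cells in PLL-coated 96-well plates were pre-treated for 1 h in DMEM(+) with each kinase inhibitor at 1 µM, then switched to serum-free DMEM(-) with inhibitor to induce neurite outgrowth and fixed about 2-3 h later. Three blinded observers scored neurite formation from 0 (no neurites) to 8 (long neurites on almost all cells).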"}, "Neuro-2a [2]": {"tested_on": "Neuro-2a", "experiment": "neurite formation score, plate-normalized to DMSO control mean 5.04 (score (0-8 scale)); higher = more or longer neurites", "settings": "0.1 µM", "procedure": "as §1, with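 “at 0.1” for “at 1”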"}}, "note": "Several values for one entry are separate records, joined by “and”; a condition that tells them apart may be missing. Identical values can stand only once.", "data": [{"smiles": "CO[C@@H](C(=O)N1Cc2[nH]nc(NC(=O)c3ccc(N4CCN(C)CC4)cc3)c2C1)c1ccccc1", "values": [{"measurement": "neurite formation score", "setting": "Neuro-2a [1]", "value": 3.69}, {"measurement": "neurite formation score", "setting": "Neuro-2a [2]", "value": 4.58}]}, {"smiles": "Oc1ccc(Nc2nc(-c3ccc(Cl)cc3)cs2)cc1", "values": [{"measurement": "neurite formation score", "setting": "Neuro-2a [1]", "value": 4.21}, {"measurement": "neurite formation score", "setting": "Neuro-2a [2]", "value": 2.42}]}, {"smiles": "c1ccc2c(-c3cnn4cc(-c5ccc(N6CCNCC6)cc5)cnc34)ccnc2c1", "values": [{"measurement": "neurite formation score", "setting": "Neuro-2a [1]", "value": "5.14 and 4.47"}, {"measurement": "neurite formation score", "setting": "Neuro-2a [2]", "value": "2.42 and 4.42"}]}, {"smiles": "COc1ccc(-c2cc3c(C)nc(N)nc3n([C@H]3CC[C@H](OCCO)CC3)c2=O)cn1", "values": [{"measurement": "neurite formation score", "setting": "Neuro-2a [1]", "value": 3.96}, {"measurement": "neurite formation score", "setting": "Neuro-2a [2]", "value": 4.92}]}, {"smiles": "CN1CCN(S(=O)(=O)c2ccc(-c3cnc(N)c(C(=O)Nc4cccnc4)n3)cc2)CC1", "values": [{"measurement": "neurite formation score", "setting": "Neuro-2a [1]", "value": 2.88}, {"measurement": "neurite formation score", "setting": "Neuro-2a [2]", "value": 4.75}]}, {"smiles": "COc1cc2nccc(Oc3ccc(NC(=O)NC4CC4)c(Cl)c3)c2cc1C(N)=O", "note": "[Lenvatinib (E7080)]", "values": [{"measurement": "neurite formation score", "setting": "Neuro-2a [1]", "value": 4.57}, {"measurement": "neurite formation score", "setting": "Neuro-2a [2]", "value": 4.38}]}, {"smiles": "Nc1cccc(-c2cc3c(Oc4cccc(O)c4)ncnc3[nH]2)c1", "values": [{"measurement": "neurite formation score", "setting": "Neuro-2a [1]", "value": 1.88}, {"measurement": "neurite formation score", "setting": "Neuro-2a [2]", "value": 3.75}]}, {"smiles": "C[C@@H]1CCN(C(=O)CC#N)C[C@@H]1N(C)c1ncnc2[nH]ccc12", "values": [{"measurement": "neurite formation score", "setting": "Neuro-2a [1]", "value": "4.02 and 4.69"}, {"measurement": "neurite formation score", "setting": "Neuro-2a [2]", "value": "3.92 and 5.58"}]}, {"smiles": "O=C1NCCc2[nH]c(-c3ccncc3)cc21", "values": [{"measurement": "neurite formation score", "setting": "Neuro-2a [1]", "value": 5.69}, {"measurement": "neurite formation score", "setting": "Neuro-2a [2]", "value": 5.92}]}, {"smiles": "Nc1nc(NCCNc2ncc(-n3ccnc3)c(-c3ccc(Cl)cc3Cl)n2)ccc1[N+](=O)[O-]", "values": [{"measurement": "neurite formation score", "setting": "Neuro-2a [1]", "value": 5.29}, {"measurement": "neurite formation score", "setting": "Neuro-2a [2]", "value": 4.92}]}, {"smiles": "Nc1ncnc2c1c(-c1cnc3[nH]ccc3c1)nn2C1CCCC1", "values": [{"measurement": "neurite formation score", "setting": "Neuro-2a [1]", "value": 3.21}, {"measurement": "neurite formation score", "setting": "Neuro-2a [2]", "value": 4.42}]}, {"smiles": "Cc1[nH]c(/C=C2\\C(=O)Nc3ccc(S(=O)(=O)N(C)c4cccc(Cl)c4)cc32)c(C)c1C(=O)N1CCN(C)CC1", "values": [{"measurement": "neurite formation score", "setting": "Neuro-2a [1]", "value": 3.57}, {"measurement": "neurite formation score", "setting": "Neuro-2a [2]", "value": 5.04}]}, {"smiles": "Nc1nc(Nc2ccc3c(c2)CCC(N2CCCC2)CC3)nn1-c1cc2c(nn1)-c1ccccc1CCC2", "note": "(stereo unspecified)", "values": [{"measurement": "neurite formation score", "setting": "Neuro-2a [1]", "value": 4.24}, {"measurement": "neurite formation score", "setting": "Neuro-2a [2]", "value": 4.54}]}]}
